This is an account of results in PubChem BioAssay (EPA / NIEHS).

What is called AC50 is the midpoint of the concentration-response curve, whichever way the signal moves.

Read-out in assay [1]: Monokine induced gamma interferon (MIG), CXCL9 (gene 4283)
Nature of the assay: BSK_SAg_MIG: BioMAP Diversity Plus: SAg Assay for Monokine induced gamma interferon (MIG) Biomarker Activity (AID 2283092). Particulars: primary human HUVEC with PBMC; actives raise or lower the signal. An outline of the steps: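 Measures CXCL9 protein by ELISA in a human vascular primary-cell co-culture (umbilical vein endothelium with PBMC) 24 h after chemical addition. Activity is scored up or down from the DMSO control.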

The nature of assay [2]: BSK_SAg_PBMCCytotoxicity: PBMC Cytotoxicity Assessment in the BioMAP Diversity Plus: SAg Assay (AID 2283093).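 Further: PBMC viability measured as Alamar Blue reduction fluorescence at 546/580 nm; fitted both ways against DMSO so a hit may be loss or gain of signal.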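 On AC50: PBMC superantigen activated with SEB plus TSST-1 one hour after compound addition.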 Particulars: primary human HUVEC with PBMC. An outline of the steps:
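Alamar Blue reduction (6 h, ex/em 546/580 nm) read after 90 h culture of PBMC pre-dosed 1 h then stimulated with SEB plus TSST-1, 20 ng/mL each. Gain or loss of signal fitted relative to DMSO.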

Read-out in assay [3]: Interleukin-8 (IL8), CXCL8 (gene 3576)
Nature of the assay: BSK_SAg_IL8: BioMAP Diversity Plus: SAg Assay for Interleukin-8 (IL8) Biomarker Activity (AID 2283094). Particulars: primary human HUVEC with PBMC; actives raise or lower the signal. In a few lines: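 Chemicals were dosed onto a human endothelial–PBMC co-culture, and IL-8 was quantified by ELISA after 24 h. Both increases and decreases were fitted relative to DMSO.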

Assay [4] is described as follows: BSK_SAg_Proliferation: Cell Proliferation Assessment in the BioMAP Diversity Plus: SAg Assay (AID 2283095).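 Further: relative cell number as total protein by SRB absorbance in sub-confluent culture.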 Particulars: primary human HUVEC with PBMC. In a few lines: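 Absorbance of sulforhodamine B at 560 nm reports total protein in a human vascular endothelial/PBMC co-culture after 96 h chemical exposure. Gain or loss of signal is fitted in both directions against DMSO.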

Assay [5] in a line: BSK_SAg_SRB: Viability Assessment in the BioMAP Diversity Plus: SAg Assay (AID 2283096).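 Further: cells read one day after compound addition; hits may be either gain or loss of signal compared with DMSO.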 Particulars: primary human HUVEC with PBMC. An outline of the steps:
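SRB absorbance at 560 nm served as the viability read-out. Cells (HUVEC plus peripheral blood mononuclear cells) were TCA-fixed and stained 24 h post-dosing; activity fitted in both directions against DMSO controls.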

For assay [6], the target named is human CYP19A1, CYP19A1 (gene 1588) (UniProt P11511). Nature of the assay: NVS_ADME_hCYP19A1: NovaScreen (NVS) CYP450-related Enzyme Activity (ADME) Assay for human CYP19A1 (AID 2283098; active means hit-call score of the fitted dose curve at least 0.9, where 1 is the maximum;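 on AC50: potency for inhibitors seen as loss of fluorescent enzyme signal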). In a few lines:
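Primary testing was in duplicate at a single 10 uM concentration, with actives followed up in concentration-response series. Fluorescence read-out of recombinant enzyme activity at 0.5 h, cell-free. Acetonitrile was the negative-control baseline.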

The target of assay [7] is human CYP1A1, CYP1A1 (gene 1543) (UniProt P04798). Kind of assay: NVS_ADME_hCYP1A1: NovaScreen (NVS) CYP450-related Enzyme Activity (ADME) Assay for human CYP1A1 (AID 2283100; active means hit-call score of the fitted dose curve at least 0.9, where 1 is the maximum). An outline of the steps: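 Inhibition of recombinant CYP1A1 turnover was assessed fluorometrically in a biochemical format 1 h after compound exposure. Testing began at 10 uM in duplicate and progressed to concentration series reaching 20 uM, with on-plate positive and negative controls.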
Chain of human CYP1A1, CYP1A1 (gene 1543) (P04798 whole entry, looked up): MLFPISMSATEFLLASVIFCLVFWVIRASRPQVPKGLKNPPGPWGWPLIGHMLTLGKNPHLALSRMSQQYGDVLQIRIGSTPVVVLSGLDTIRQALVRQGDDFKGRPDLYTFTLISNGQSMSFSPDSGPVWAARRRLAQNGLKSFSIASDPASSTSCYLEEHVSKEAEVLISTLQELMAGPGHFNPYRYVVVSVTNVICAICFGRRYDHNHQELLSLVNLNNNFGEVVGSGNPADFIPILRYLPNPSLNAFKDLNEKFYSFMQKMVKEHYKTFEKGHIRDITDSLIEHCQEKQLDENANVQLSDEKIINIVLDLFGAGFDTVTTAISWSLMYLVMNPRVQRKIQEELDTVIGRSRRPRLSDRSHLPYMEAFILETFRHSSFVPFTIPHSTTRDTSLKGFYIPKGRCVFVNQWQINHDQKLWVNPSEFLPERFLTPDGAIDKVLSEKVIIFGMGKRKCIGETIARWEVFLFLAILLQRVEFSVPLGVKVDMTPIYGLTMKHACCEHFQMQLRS

Assay [8] concerns the target human CYP2A6, CYP2A6 (gene 1548) (UniProt P11509). Nature of the assay: NVS_ADME_hCYP2A6: NovaScreen (NVS) CYP450-related Enzyme Activity (ADME) Assay for human CYP2A6 (AID 2283099; active means hit-call score of the fitted dose curve at least 0.9, where 1 is the maximum). An outline of the steps:
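Loss of fluorescence signal relative to acetonitrile vehicle reported CYP2A6 inhibition in a cell-free system using insect-cell-derived enzyme. Readings were taken at 0.5 h; top concentration in follow-up dose series was 20 uM.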

In assay [9] the target is human CYP1A2, CYP1A2 (gene 1544) (UniProt P05177). Nature of the assay: NVS_ADME_hCYP1A2: NovaScreen (NVS) CYP450-related Enzyme Activity (ADME) Assay for human CYP1A2 (AID 2283102; active means hit-call score of the fitted dose curve at least 0.9, where 1 is the maximum;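 further: fluorescence from turnover of a fluorogenic substrate by recombinant insect-cell CYP1A2; potency for inhibition since loss of fluorescence marks reduced CYP1A2 activity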). In a few lines: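 Inhibition scored as decrease in fluorescent product versus acetonitrile negative control. Enzyme: insect-cell recombinant human CYP1A2, substrate-specific, cell-free. Reading at 0.5 h; 10 uM duplicate initial screen with positive and negative controls on every plate.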
Chain of human CYP1A2, CYP1A2 (gene 1544) (P05177 whole entry, looked up): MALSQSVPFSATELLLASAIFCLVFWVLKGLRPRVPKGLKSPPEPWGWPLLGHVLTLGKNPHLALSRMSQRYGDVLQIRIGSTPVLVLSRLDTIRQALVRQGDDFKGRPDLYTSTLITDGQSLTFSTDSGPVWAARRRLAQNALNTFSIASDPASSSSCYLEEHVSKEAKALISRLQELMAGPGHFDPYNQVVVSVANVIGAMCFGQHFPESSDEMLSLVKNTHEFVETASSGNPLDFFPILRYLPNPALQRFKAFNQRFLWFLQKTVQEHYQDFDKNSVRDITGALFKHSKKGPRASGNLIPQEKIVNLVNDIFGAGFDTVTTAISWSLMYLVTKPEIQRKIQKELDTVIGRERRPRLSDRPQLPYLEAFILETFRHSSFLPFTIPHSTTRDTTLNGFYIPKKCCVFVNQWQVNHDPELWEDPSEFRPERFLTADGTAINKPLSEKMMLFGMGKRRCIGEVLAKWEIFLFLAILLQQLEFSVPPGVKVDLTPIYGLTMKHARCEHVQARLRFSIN

Results filed as inconclusive are left out. Calls of active or inactive are those of the source. How the source made its calls, unless noted: active means hit-call score of the fitted dose curve at least 0.9, where 1 is the maximum; inactive means score below 0.9.

Chain of human CYP19A1, CYP19A1 (gene 1588) (P11511 whole entry, looked up): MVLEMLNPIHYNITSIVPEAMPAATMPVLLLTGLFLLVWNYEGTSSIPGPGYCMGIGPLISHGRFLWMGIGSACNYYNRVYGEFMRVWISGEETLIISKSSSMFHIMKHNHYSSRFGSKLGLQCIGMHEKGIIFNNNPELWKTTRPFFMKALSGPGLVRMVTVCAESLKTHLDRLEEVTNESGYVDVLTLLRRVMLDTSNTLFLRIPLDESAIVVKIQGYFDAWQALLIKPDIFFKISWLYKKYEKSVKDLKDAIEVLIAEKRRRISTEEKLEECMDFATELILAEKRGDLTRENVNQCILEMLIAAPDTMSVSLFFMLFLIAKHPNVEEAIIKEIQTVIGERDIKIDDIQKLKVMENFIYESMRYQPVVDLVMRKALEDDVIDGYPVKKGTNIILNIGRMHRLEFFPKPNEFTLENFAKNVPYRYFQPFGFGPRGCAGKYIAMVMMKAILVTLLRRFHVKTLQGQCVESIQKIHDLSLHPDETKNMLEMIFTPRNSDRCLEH
Chain of human CYP2A6, CYP2A6 (gene 1548) (P11509 whole entry, looked up): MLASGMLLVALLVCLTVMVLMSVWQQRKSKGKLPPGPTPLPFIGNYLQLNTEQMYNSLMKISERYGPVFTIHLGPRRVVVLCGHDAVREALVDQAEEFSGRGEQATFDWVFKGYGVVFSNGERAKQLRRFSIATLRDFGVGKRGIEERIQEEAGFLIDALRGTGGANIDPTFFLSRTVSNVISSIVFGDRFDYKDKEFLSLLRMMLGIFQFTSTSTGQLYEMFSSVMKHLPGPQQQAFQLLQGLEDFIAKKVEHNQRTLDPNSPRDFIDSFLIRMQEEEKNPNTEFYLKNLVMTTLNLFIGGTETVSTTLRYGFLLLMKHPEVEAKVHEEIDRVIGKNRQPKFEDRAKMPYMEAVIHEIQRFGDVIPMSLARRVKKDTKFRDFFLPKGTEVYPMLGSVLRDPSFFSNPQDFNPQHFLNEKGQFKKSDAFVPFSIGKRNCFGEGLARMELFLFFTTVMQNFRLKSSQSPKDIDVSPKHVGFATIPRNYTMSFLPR

Turning to `CC[C@H](c1ccc(O)cc1)[C@@H](CC)c1ccc(O)cc1`, the AC50 was 32.6 µM (active) in assay [1]; 31.1 µM (active) in [2]; 20.2 µM (active) in [3]; 19.2 µM (active) in assay [4]; 31.4 µM (active) in [5]; 1.77 µM (active) in assay [6].

On to `CC(C)(C)c1cccc(C(C)(C)C)c1O`, for which the outcome in assay [1], in [2], in assay [3], in [4] and in [5] was inactive.

For the compound `NC(=O)N(O)[C@@H]1C=C[C@H](Oc2cccc(Oc3ccc(F)cc3)c2)C1`, the result in assay [1], in assay [2], in assay [3] and in assay [5] was inactive. The AC50 in [4] was 20 µM (active).

On to `c1ccc2cc3c(ccc4ccccc43)cc2c1`, for which the outcome in assay [2], in assay [3], in [4], in assay [5], in assay [6] and in assay [7] was inactive.

As to `CN(C)C=O`, the outcome in assay [2], in assay [3], in [4] and in assay [5] was inactive.

With `CC(=O)CC(C)(C)O`, the result in assay [2], in assay [3], in [4] and in [5] was inactive.

As for `CCCCCCC(=O)O`, the outcome in assay [2], in assay [3], in [4] and in assay [5] was inactive.

`CC(C)(C)c1ccc(O)c(C(C)(C)C)c1`: the AC50 in assay [2] was 12.9 µM (active); in assay [3], 20 µM (active); in [4], 10.8 µM (active); in [5], 16.6 µM (active).

With `OC1CCCCC1`, the outcome in assay [2], in [3], in [4] and in assay [5] was inactive.

As to `Oc1cccc(O)c1`, the result in [2], in assay [3], in [4] and in [5] was inactive.

`CC(=O)NC1(c2cccc(F)c2)CCN(CC[C@@]2(c3ccc(Cl)c(Cl)c3)CN(c3ccccc3)C(=O)CO2)CC1`: the AC50 in assay [2] is 24.7 µM (active); in assay [3] it was 6.76 µM (active); in assay [5], 24.6 µM (active). Also, the outcome in assay [4], in assay [8] and in assay [7] was inactive.

As to `CC(C)CCCCCCOC(=O)CCCCC(=O)OCCCCCCC(C)C`, the outcome in [2], in assay [3], in assay [4] and in assay [5] was inactive.

For the compound `C#C[C@]1(O)CC[C@H]2[C@@H]3CCC4=CC(=O)CC[C@@H]4[C@H]3CC[C@@]21C`, the result in assay [2], in assay [3] and in assay [4] was inactive. Further, in [5], the AC50 is 7.46 µM (active).

Consider `CCCCCCCCC(=O)O`, for which the outcome in assay [2], in [3], in [4] and in assay [5] was inactive.

As to `CCCCCCCCOC(=O)CCCCCCCCC(=O)OCCCCCCCC`, the outcome in assay [2], in assay [3], in assay [4] and in [5] was inactive.

In the case of `CCc1nn(C2CCCCC2)c2cc(C3(C#N)CCC(C(=O)O)CC3)ccc12` (stereo not drawn), the result in assay [2] was inactive. The AC50 in assay [3] is 2.73 µM (active); in assay [4] it was 12.5 µM (active); in [5] it was 11.5 µM (active).

`CCN(CC)CCNc1ccc(CNC=O)c2sc3ccc(OC)cc3c(=O)c12`: the half-maximal activity concentration (AC50) was 12.9 µM (active) in [2]; 20 µM (active) in assay [3]; 7.57 µM (active) in assay [4]; 17.8 µM (active) in assay [5]; 6.62 µM (active) in assay [7]; 7.1 µM (active) in assay [9]. Besides, in assay [8], the call was inactive.

On to `ClC1=C(Cl)C(Cl)(Cl)C(Cl)=C1Cl`, for which the AC50 in assay [2] is 10.4 µM (active); in assay [3] it was 10.4 µM (active); in assay [4] it was 5.78 µM (active); in [5], 9.48 µM (active).
